Shown are actives, neighbours in structure and some others; about 1.3% of the full set was active somewhere.
PKA-R1A act = activators of PKA-R1A complex. P00514+P68181. PKA-R1A dissociation, Cy5-IP20 fluorescence polarization; scaled: DMSO 0%, 113 µM cGMP 100%. activation, % at 11.4 µM. 340,000 tested, 0.083% active;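 active = percent activation above the mean of all tested compounds plus 3 SD, cut at about 19% in these data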;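 note: higher means more PKAc released from R1A so a rise in polarization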
Rpn11 inh = blocks the human proteasome subunit Rpn11; O00487; human 26S proteasome, Ub4-pepOG fluorescence polarization; 20S core pre-blocked with epoxomicin; calls only at 20 µM; 360,000 tested, 0.59% active; AID 588493;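 active = inhibition at 20 µM, scaled to each plate's controls, above about 33%, limit read from the data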
Neddyl block = inhibitors of human cullin neddylation. P61081+Q13564. TR-FRET cullin neddylation, biochemical. inhibition, % at 25 µM. 360,000 tested, 0.58% active; in the data active = inhibition above about 36%
PKA-R2B act = PKA-R2B complex activation | activation, % at 11.4 µM | PKA-R2B holoenzyme dissociation, Cy5-IP20 fluorescence polarization; R2B truncated from residue 108, S112A mutant; 0% DMSO only, 100% 113 µM cGMP | 340,000 tested, 0.079% active | P22694+P31323 | AID 504700;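 active = activation above a cutoff set at the mean over all compounds plus 3 SD, cut at about 18% in these data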;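 note: higher means more holoenzyme dissociation and a rise in polarization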
Target sequence (P31323 whole entry, looked up, other chains not shown, the tested form may be a part): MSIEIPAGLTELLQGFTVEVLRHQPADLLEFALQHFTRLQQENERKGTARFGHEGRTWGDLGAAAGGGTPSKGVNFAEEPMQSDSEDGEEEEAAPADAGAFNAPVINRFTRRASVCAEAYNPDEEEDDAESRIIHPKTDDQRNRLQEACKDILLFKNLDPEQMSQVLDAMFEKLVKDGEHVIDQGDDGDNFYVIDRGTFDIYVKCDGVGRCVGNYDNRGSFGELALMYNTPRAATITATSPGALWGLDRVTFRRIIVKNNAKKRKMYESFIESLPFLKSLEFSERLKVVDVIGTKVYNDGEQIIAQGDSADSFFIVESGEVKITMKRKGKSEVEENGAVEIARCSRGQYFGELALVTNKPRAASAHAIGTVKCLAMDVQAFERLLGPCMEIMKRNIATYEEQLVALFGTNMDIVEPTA
Rpn11 confirm = Rpn11 inhibition confirmation, single concentration; shares compounds with Rpn11 inh; purified human 26S proteasome, Ub4-pepOG fluorescence polarization; proteasome pretreated with epoxomicin; inhibition, % at 20 µM; 1,900 tested, 29% active; AID 602318
MMP-2 inh = counter-screen for RPN11 inhibitors: inhibition of human MMP-2. shares compounds with Rpn11 inh. inhibition, % at 20 µM. 1,900 tested, 4% active. AID 602330. recombinant MMP-2, FRET peptide cleavage fluorescence;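 note: human MMP-2 activated beforehand with APMA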
Thrombin FP = blocks bovine thrombin, flagging nonselective RPN11 hits | bovine thrombin cleavage of Ub4-pepOG, fluorescence polarization | inhibition, % at 20 µM | shares compounds with Rpn11 inh | 1,900 tested, 13% active;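 active = mean inhibition at least 40% at 20 µM, or signal 3 deviations below plate average, so some actives read negative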;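 note: plate controls were thrombin with DMSO for no effect and buffer wells lacking thrombin for full effect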
* hit, by the source's call; i = inactive; x = no result shown; + = active, no number; ! = a repeat was not active. Cut-off read from the data, not from the text of the source, unless noted: active = inhibition above about 40%; inactive = the rest.

SMILES	PKA-R1A act	Rpn11 inh	Neddyl block	PKA-R2B act	Rpn11 confirm	MMP-2 inh	Thrombin FP
Cc1ccc2c(C)c3ccc4ccccc4c3c[n+]2c1	7.4	i	64.2*	-0.7	x	x	x
Clc1ccc(C(c2ccc(Cl)cc2)n2cc[n+](CC(OCc3ccc(Cl)cc3Cl)c3ccc(Cl)cc3Cl)c2)cc1 (stereo unspecified)	-2.3	+	12.1	13.2	x	x	x
CCC(C)N1C(=O)/C(=C\c2cc3c4c(c2)CCCN4CCC3)C(=O)NC1=S (stereo unspecified)	-1.0	i	-7.6	-1.5	x	x	x
CN1CC2CN(Cc3ccccc3)S(=O)(=O)C2C1 (stereo unspecified)	x	i	1.4	x	x	x	x
O=C1NC(=O)N(Cc2ccccc2)C(=O)/C1=C\C=C\c1ccco1	6.8	+	-2.8	11.9	28.5	11.2	20.6
Cc1ccc(-n2c(O)c(/C=N/N3CCCCC3c3cccnc3)c(=O)[nH]c2=S)cc1 (stereo unspecified)	6.1	+	4.0	2.7	51.5*	-14.2	39.7
CCC(C)N1CCN(C(=O)COc2ccc3ccccc3c2)CC1 (stereo unspecified)	0.0	+	1.6	-10.7	-2.4	-9.1	1.1
COc1ccc(Cn2c(N)c(C(=O)NCc3ccco3)c3nc4ccccc4nc32)cc1OC	-3.3	+	19.1	-16.4	-3.5	-37.3	-1.9
CCOC(=O)c1c(-n2c(C)cc(/C=C3\C(=O)NC(=O)N(C)C3=O)c2C)sc2c1CCCC2	-9.1	i	-10.5	-10.5	x	x	x
COCCCNC(=O)c1c(N)n(Cc2ccco2)c2nc3ccccc3nc12	x	i	x	x	x	x	x
CC1(C)C(C(=O)N2CCN(c3ccc(Cl)cc3)CC2)C1(C)C	-8.7	+	6.0	0.6	4.6	-15.8	-6.3
CN1C(=O)C(=Cc2ccc(Sc3ccccc3)o2)C(=O)N(C)C1=S	-4.8	+	-16.7	-3.3	x	x	x
COc1ccc(CN2CCN(C(=O)COc3ccc4ccccc4c3)CC2)c(OC)c1	7.2	i	-11.7	-7.4	x	x	x
COC(=O)c1ccccc1N=Cc1c(O)[nH]c(=O)[nH]c1=O	2.4	i	-1.1	4.2	x	x	x
Cn1c(=O)c2c(nc(N/N=C/c3c(O)n(C4CCCCC4)c(=S)[nH]c3=O)n2C)n(C)c1=O	-4.1	+	42.3*	0.1	19.3	19.9	-1.3
COc1ccc(C(c2nnnn2-c2ccc3c(c2)OCCO3)N2CCC3(CC2)C(=O)NCN3c2ccccc2)cc1 (stereo unspecified)	x	i	-0.8	x	x	x	x
Cc1ccc(-c2cc(-c3ccc(C)cc3)[n+](-c3ccc(C(=O)O)cc3)c(-c3ccc(C)cc3)c2)cc1	-2.5	i	35.9*	3.5	x	x	x
NC(Cc1ccc(F)cc1)c1csc(Nc2ncccn2)n1 (stereo unspecified)	x	i	8.5	x	x	x	x
CNCCc1nc(N)n[nH]1	-2.8	i	3.9	-2.3	x	x	x
CC(C)(O)/C=C/C(=O)C(C)(O)C1C(O)CC2(C)C3CC=C4C(C=C(O)C(=O)C4(C)C)C3(C)C(=O)CC12C (stereo unspecified)	8.8	i	-5.8	-8.3	x	x	x
Cc1cc(/C=C2\C(=O)NC(=O)N(c3ccc(Cl)cc3)C2=O)c(C)n1-c1sc2c(c1C#N)CCCC2	-8.5	+	-41.4	-0.2	36.4	-16.3	23.9
CNCC(O)c1cc(OCc2ccccc2)c(OCc2ccccc2)cc1F (stereo unspecified)	-6.7	i	2.6	-8.9	x	x	x
COC(=O)C1(F)C(=O)NC(=O)NC1O (stereo unspecified)	x	x	1.4	x	x	x	x
CN(C)c1ccc(/C=C/C=C2/C(=O)NC(=O)N(c3ccccc3)C2=O)cc1	-2.7	+	-17.3	-3.2	65.0*	-22.0	34.5
CCOc1ccc(N2C(=O)/C(=C/c3ccc(C)o3)C(=O)NC2=S)cc1	5.2	+	-13.2	9.8	24.8	56.5*	33.6
SMILES	PKA-R1A act	Rpn11 inh	Neddyl block	PKA-R2B act	Rpn11 confirm	MMP-2 inh	Thrombin FP
Cc1ccc(OC(=O)N(C)C[C@H]2OCc3cnnn3CCCC(=O)N([C@H](C)CO)C[C@@H]2C)cc1	-1.5	i	8.7	-6.5	x	x	x
COc1ccc(/C=C2\C(=O)NC(=S)N(C)C2=O)cc1C	-12.9	+	5.5	1.5	x	x	x
CN(Cc1cccc(-c2ccncc2)c1)C(=O)Oc1ccccc1Cc1ccccc1	x	x	4.8	x	x	x	x
O=C(Cn1cc(C=C2C(=O)NC(=O)NC2=O)c2ccccc21)NCC1CCCO1 (stereo unspecified)	-1.0	i	5.8	-2.4	x	x	x
C=C1C(=O)O[C@@H]2C[C@@H](C)[C@@H]3C=CC(=O)[C@@]3(C)[C@@H](OC(=O)CC(=O)O[C@H]3[C@@H]4C(=C)C(=O)O[C@@H]4C[C@@H](C)[C@@H]4C=CC(=O)[C@]43C)[C@H]12	9.0	+	-1.9	-2.4	x	x	x
COc1ccc(/C=N\N=C(N)N)cc1	7.7	i	-24.2	0.9	x	x	x
COC(=O)C1=C(C(=O)OC)SC2(S1)C(C(=O)OC)=C(C(=O)OC)Sc1c2ssc1=O	-4.4	+	-41.6	-4.5	x	x	x
CC(C)COC(=O)N1Cc2ccccc2-n2nncc2C1	-6.0	i	-5.1	8.7	x	x	x
N#CC(C#N)=Cc1ccc(C=C(C#N)C#N)cc1	0.2	+	-3.2	-2.2	x	x	x
O=C1CC=C2C3CC4N(CCC45c4cc(O)c(O)cc4N1C25)CC3=CCBr (stereo unspecified)	4.2	i	48.7*	-2.8	x	x	x
COC(=O)C1=C(c2ccc(-c3ccccc3)c(F)c2)C[C@@H]2CC[C@H]1N2C(=O)N1CCCC1	0.7	i	-14.5	-4.7	x	x	x
O=C(N/N=C/c1c(O)n(CCC2=CCCCC2)c(=S)[nH]c1=O)c1ccccc1	-0.1	+	x	-7.0	76.0*	-2.4	12.7
C=C1C(=O)OC2CC(C)C3C=CC(=O)C3(C)C(O)C12 (stereo unspecified)	-1.3	i	8.2	-0.9	x	x	x
O=C1NC(=O)N(c2ccccc2)C(=O)/C1=C/C=C/c1ccco1	-1.7	+	8.8	2.4	13.3	20.6	4.5
Cc1cc(C=C2C(=O)NC(=S)NC2=O)c(C)n1C1CCCC1	4.3	i	-12.2	0.4	x	x	x
CCC(C)N1C(=O)/C(=C\c2ccc(N3CCCCCC3)cc2)C(=O)NC1=S (stereo unspecified)	1.1	+	4.2	-9.8	2.7	9.0	0.4
COC(=O)C1=C(c2ccc(F)cc2OCc2ccccc2)C[C@@H]2CC[C@H]1N2C(=O)NC1Cc2ccccc2C1	-7.6	i	0.8	-3.5	x	x	x
Cc1c(C=C2C(=O)N(C)C(=S)N(C)C2=O)c2ccccc2n1CC(=O)NCC1CCCO1 (stereo unspecified)	-3.0	+	-15.3	-5.6	x	x	x
O=c1[nH]c2ccccc2n1C1CCN(C(CCc2ccccc2)c2nnnn2C2CCCCC2)CC1 (stereo unspecified)	x	i	-6.3	x	x	x	x

From PubChem BioAssay
